In PubChem BioAssay one finds composite z-score, z-score and composite Z-score data, which are given here for 5 molecules.

The source made the active and inactive calls.

The test system of test [1] is Human papillomavirus type 1a protein E7 (residues 44-93). Kind of test: HPV1a E7 fragment binders on microarrays, primary screen, biochemical, small-molecule microarray, residues 44-93, 635 nm fluorescence (AID 1108).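 Note: E7 fragment applied at 1 µg/mL in TBST for 1 h at 4 C; score combines spot fluorescence with its signal to noise ratio.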 The following applies: small-molecule microarray binding, fluorescence 635 nm; higher = more signal.
A short description of test [2]: modulators of HCV replicon luciferase signal, primary screen, HCV replication inhibitor project, Huh7 cells, luciferase reporter (AID 1109).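 Note: huh7 hepatoma cells harbouring a luciferase neomycin HCV replicon reporter; luciferase luminescence as measure of HCV replicon replication; test concentration not given here.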 Particulars: 48 h, higher = more signal. In general terms: Replicon systems follow genome replication, usually without infectious particles.
Test [3] addresses Left-right determination factor 2 (Homo sapiens) (UniProt O00292). In words: LEFTY2 binders on small-molecule microarrays, primary screen, biochemical, small-molecule microarray, 635 nm fluorescence scan (AID 1110). Particulars: LEFTY2 binding, higher = more signal.
For test [4], the target named is Calmodulin-1 (Homo sapiens) (UniProt P0DP23). Kind of test: CALM1 binders on microarrays, EGTA buffer, profiling panel, biochemical, small-molecule microarray, Cy5-labelled CALM1 (AID 1111).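 Note: labelled calmodulin applied in Tris saline Tween buffer holding calcium plus EGTA and DTT.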 The following applies: Cy5-CALM1 binding fluorescence, higher = more signal.
For test [5] the target is unchanged. Kind of test: calcium-bound CALM1 binders on microarrays, profiling panel, artefact control for SMM control-protein annotation, biochemical, small-molecule microarray, Cy5-labelled CALM1, plus calcium (AID 1112).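 Note: score merges spot fluorescence with signal to noise from triplicate slides.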 The following applies: Cy5-CALM1 binding fluorescence, higher = more signal.
Test [6] in a line: small-molecule microarray binders of probe aWnt5a, primary screen, biochemical, biotinylated probe, 635/667 nm fluorescence (AID 1113).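 Note: score merges 667 nm fluorescence intensity with signal-to-noise per printed feature.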 Particulars: higher = more signal.
A short description of test [7]: small-molecule microarray binders of probe aShh, primary screen, biochemical, biotinylated probe, 635/667 nm fluorescence (AID 1114).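 Note: probe is biotin-labelled aShh protein from a stem cell growth factor screen; measures binding of labelled protein to compounds printed on the slide; score merges feature fluorescence at 667 nm with signal-to-noise.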 The following applies: higher = more signal.
A short description of test [8]: small-molecule microarray binders of probe aNog, primary screen, biochemical, biotinylated probe, 635/667 nm fluorescence (AID 1115).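 Note: probe is biotinylated aNog protein used at 0.15 µg/mL for 1 h at 4 C; z-score combines 667 nm fluorescence of each spot with its signal to noise.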 The following applies: higher = more signal.
Test [9] concerns the target Torsin-1A-interacting protein 1 (Homo sapiens) (UniProt Q5JTV8). In words: LAP1 binders from COS7 cell lysate, primary screen, small-molecule microarray, 635/667 nm fluorescence (AID 1116). The following applies: COS7-hLAP1 lysate binding, 635 nm fluorescence, higher = more signal.
Test [10] deals with Alpha-bungarotoxin (Bungarus multicinctus) (UniProt P60615). In words: alpha-bungarotoxin binders on microarray, profiling panel, artefact control for SMM control protein annotation, biochemical, small-molecule microarray, Alexa647 label, 635/667 nm fluorescence (AID 1117). The following applies: alpha-BTX-A647 binding fluorescence, higher = more signal.
Chain of Alpha-bungarotoxin (Bungarus multicinctus) (P60615 whole entry, looked up): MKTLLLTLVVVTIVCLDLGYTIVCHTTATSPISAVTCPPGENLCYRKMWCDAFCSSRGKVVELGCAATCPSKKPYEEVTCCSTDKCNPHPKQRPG
For test [11], the target named is Albumin (Bos taurus) (UniProt P02769). In words: bovine serum albumin binders on microarray, profiling panel, artefact control for SMM control protein annotation, biochemical, small-molecule microarray, Alexa647 label, 635/667 nm fluorescence (AID 1118).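 Note: score merges 667 nm emission intensity and signal-to-noise per printed compound spot.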 The following applies: BSA-A647 binding, fluorescence 635 nm, higher = more signal.
Chain of Albumin (Bos taurus) (P02769 whole entry, looked up): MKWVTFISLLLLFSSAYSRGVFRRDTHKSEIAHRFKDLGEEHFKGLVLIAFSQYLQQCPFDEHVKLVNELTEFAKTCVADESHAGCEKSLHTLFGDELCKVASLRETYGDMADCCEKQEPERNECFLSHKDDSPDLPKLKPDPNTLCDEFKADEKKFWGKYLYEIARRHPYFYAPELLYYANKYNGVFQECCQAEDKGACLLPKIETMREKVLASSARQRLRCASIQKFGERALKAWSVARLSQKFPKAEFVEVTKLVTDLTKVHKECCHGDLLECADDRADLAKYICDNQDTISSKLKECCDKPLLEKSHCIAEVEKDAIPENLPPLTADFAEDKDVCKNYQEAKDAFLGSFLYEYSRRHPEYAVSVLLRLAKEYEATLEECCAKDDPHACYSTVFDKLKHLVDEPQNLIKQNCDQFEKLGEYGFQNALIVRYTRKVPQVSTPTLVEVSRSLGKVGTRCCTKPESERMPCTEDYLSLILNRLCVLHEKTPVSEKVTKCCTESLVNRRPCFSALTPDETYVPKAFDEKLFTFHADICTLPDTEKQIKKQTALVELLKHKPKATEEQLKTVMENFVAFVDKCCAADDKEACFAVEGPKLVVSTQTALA
Test [12] in a line: small-molecule microarray binders of probe aXIP, primary screen, biochemical, NeuroSMM set, 635/667 nm fluorescence (AID 1119).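 Note: probe is the protein aXip251-270 applied at 1 µg/mL to compound-printed slides; binding of probe to printed compounds measured as 667 nm fluorescence plus signal to noise.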 The following applies: higher = more signal, called active from +8 up or from −8 down.
Test [13] is described as follows: small-molecule binders of probe aNOTCH3, primary screen, biochemical, small-molecule microarray, 635/667 nm fluorescence (AID 1120).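 Note: probe is a biotin-tagged antibody raised against NOTCH3 rather than NOTCH3 protein; score merges spot fluorescence near 667 nm with spot signal to noise.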 The following applies: higher = more signal.
Test [14] is described as follows: small-molecule binders of probe aNOTCH2, primary screen, biochemical, small-molecule microarray, 635/667 nm fluorescence (AID 1121).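 Note: score merges feature fluorescence read at 667 nm with its signal to noise.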 Particulars: higher = more signal.
Test [15] concerns the target Carbonic anhydrase 2 (Homo sapiens) (UniProt P00918). Kind of test: CAII small-molecule binders, profiling panel, biochemical, small-molecule microarray, Alexa647-labelled CAII (AID 1122). The following applies: CAII-A647 binding fluorescence, higher = more signal.
Test [16] can be described thus: COS7 lysate on small-molecule microarray, probe aHis, 635 nm (AID 1123).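 Note: z-score combines 667nm fluorescence intensity with signal-to-noise per printed compound spot.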 Particulars: COS7 cell lysate, fluorescence, higher = more signal.
A short description of test [17]: compound binding in COS7 lysate, probe aLAP1, primary screen, cell lysate, small-molecule microarray (AID 1124).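 Note: lysate comes from COS7 cells expressing LAP1 and is applied at 0.3 µg/mL; score merges spot fluorescence near 667 nm with signal-to-noise over triplicate slides.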 The following applies: probe aLAP1, fluorescence, higher = more signal.
Test [18] has as its system Sam68 (KHDRBS1). Kind of test: Sam68 small-molecule binders, primary screen, biochemical, small-molecule microarray, 635 nm fluorescence (AID 1125).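 Note: score merges 667 nm channel intensity with signal to noise over triplicate slides.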 The following applies: small-molecule microarray binding, higher = more signal.
The subject of test [19] is Chordin-like protein 2 (CHRDL2). In words: CHRDL2 small-molecule binders, primary screen, biochemical, small-molecule microarray, 635 nm fluorescence (AID 1126).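 Note: printed compound slides probed with Chrdl2 protein at 4 µg/mL for 1 h at 4 C; score merges 667 nm emission intensity with signal to noise over three replicate slides.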 The following applies: small-molecule microarray binding, fluorescence 635 nm; higher = more signal.
Test [20] deals with Concanavalin-A (Canavalia ensiformis) (UniProt P02866). In words: ConA small-molecule binders, primary screen, artefact control for SMM control protein annotation, biochemical, small-molecule microarray, Alexa647 label, 635 nm (AID 1127).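 Note: z combines 667 nm emission intensity with signal-to-noise across three replicate slides.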 Particulars: ConA-A647 binding fluorescence, higher = more signal.
Chain of Concanavalin-A (Canavalia ensiformis) (P02866 whole entry, looked up): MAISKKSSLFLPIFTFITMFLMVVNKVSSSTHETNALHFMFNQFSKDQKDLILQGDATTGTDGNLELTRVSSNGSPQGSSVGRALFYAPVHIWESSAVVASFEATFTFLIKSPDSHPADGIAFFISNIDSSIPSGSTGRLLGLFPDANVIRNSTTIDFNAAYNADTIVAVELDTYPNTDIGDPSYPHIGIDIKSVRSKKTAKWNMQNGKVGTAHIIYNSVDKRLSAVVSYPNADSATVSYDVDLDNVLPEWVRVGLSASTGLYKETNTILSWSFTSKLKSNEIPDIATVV

Chain of Left-right determination factor 2 (Homo sapiens) (O00292 whole entry, looked up): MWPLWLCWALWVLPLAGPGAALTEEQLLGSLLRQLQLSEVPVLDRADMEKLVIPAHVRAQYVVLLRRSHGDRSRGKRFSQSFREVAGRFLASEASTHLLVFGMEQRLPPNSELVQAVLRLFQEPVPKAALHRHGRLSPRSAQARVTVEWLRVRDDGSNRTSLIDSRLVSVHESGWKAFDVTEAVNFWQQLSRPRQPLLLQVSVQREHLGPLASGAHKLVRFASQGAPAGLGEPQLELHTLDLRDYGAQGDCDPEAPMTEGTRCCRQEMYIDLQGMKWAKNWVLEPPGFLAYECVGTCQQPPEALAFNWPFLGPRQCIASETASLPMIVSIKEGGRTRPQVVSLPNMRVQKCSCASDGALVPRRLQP
Chain of Torsin-1A-interacting protein 1 (Homo sapiens) (Q5JTV8 whole entry, looked up): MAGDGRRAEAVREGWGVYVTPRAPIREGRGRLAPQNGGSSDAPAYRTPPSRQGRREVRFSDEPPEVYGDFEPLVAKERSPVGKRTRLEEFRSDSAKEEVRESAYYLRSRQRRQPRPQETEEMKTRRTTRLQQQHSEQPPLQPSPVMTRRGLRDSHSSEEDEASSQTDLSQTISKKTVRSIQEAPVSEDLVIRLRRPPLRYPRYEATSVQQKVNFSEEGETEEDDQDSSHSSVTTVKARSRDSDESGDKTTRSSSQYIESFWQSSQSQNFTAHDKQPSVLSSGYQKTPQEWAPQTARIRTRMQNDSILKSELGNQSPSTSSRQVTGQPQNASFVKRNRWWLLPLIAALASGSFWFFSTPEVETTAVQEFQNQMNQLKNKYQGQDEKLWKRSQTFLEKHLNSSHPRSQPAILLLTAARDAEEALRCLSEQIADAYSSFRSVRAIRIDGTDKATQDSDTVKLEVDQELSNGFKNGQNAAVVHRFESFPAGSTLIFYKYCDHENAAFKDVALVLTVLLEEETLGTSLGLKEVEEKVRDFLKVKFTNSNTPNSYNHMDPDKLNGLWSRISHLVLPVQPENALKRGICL

Turning to `COCCCNC(=O)[C@@]1(Cc2ccccc2I)c2ccccc2C(=O)N(Cc2ccccc2Cl)[C@H]1c1ccc(CO)cc1`, the composite z-score in test [1] was 1.16; in test [3], 0.365; in [4], 1.32; in test [5], 0.101; in [6] it was 0.0101; in test [7] it was -0.154. Moreover, the composite z-score in [8] was -0.364; in test [9] it was 0.164; in test [10] it was 0.752; in test [11], 0.681; in test [13], -0.0492; in [14], -0.139. Also, the composite z-score in [15] is 0.344; in test [16] it was 0.184; in [17] it was 0.438; in [18], 0.902; in test [19] it was -0.105; in [20] it was 0.752. For the same molecule, the z-score in [2] was -1.36. Besides, the composite Z-score in [12] was 0.432 (inactive).

With `COc1ccc(C(=O)Nc2ccc(CN3C(=O)[C@]4(O[C@H](CCn5cc([C@H](O)c6ccccc6)nn5)[C@@H]([Si](C)(C)c5ccc(OC)cc5)[C@@H]4C)c4ccccc43)cc2)cc1`, the composite z-score in test [1] is 0.237; in [3] it was -0.48; in [4], -0.0217; in test [5], 0.187; in test [6], 0.158; in test [7], -0.453. The composite z-score in test [8] was 0.0771; in test [9], 0.706; in test [10], 1.14; in test [11], 0.109; in test [13], 0.0026; in [14], -0.132. Also, the composite z-score in test [15] was 0.52; in [16] it was 0.891; in test [17] it was -0.127; in [18], 0.619; in [19] it was -0.313; in test [20], -0.0974. The molecule further returned a z-score in test [2] of -4.97. Moreover, in test [12], the composite Z-score is 0.0958 (inactive).

`O=C1O[C@H](c2ccccc2)[C@H](c2ccccc2)N2[C@H]1[C@@H](C(=O)N1CCCCCCC1)[C@]1(C(=O)Nc3ccc(C#CCCO)cc31)[C@H]2c1ccc(OCCO)cc1`: the composite z-score in test [1] came out at 1.62; in test [3] it was 1.72; in [4] it was 3.04; in test [5], 1.63; in [6] it was 1.65; in test [7], 2.49. For the same molecule, the composite z-score was determined as 3.39 in [8]; 5.44 in [9]; 4.88 in test [10]; 0.853 in test [11]; 2.34 in test [13]; 1.12 in [14]. In addition, the composite z-score in test [15] was 1.11; in test [16] it was 5.12; in test [17], 1.12; in [18] it was 1.37; in test [19], 1.62; in [20] it was 1.19. Further, the z-score in [2] is -1.64. In test [12], the composite Z-score is 10.2 (active).

As to `C=CCC(OC(C)=O)[C@@H]1[C@@H](N(Cc2ccc(-c3cccc(C(F)(F)F)c3)o2)C(=O)c2cccc3ccccc23)c2cc(OCCCO)ccc2N1C(=O)c1ccc(-c2ccccc2)cc1` (stereo not given in full), the composite z-score is -0.535 in [1]; 0.0289 in test [3]; -0.638 in test [4]; 0.219 in [5]; -0.22 in test [6]; -0.138 in test [7]. The composite z-score in test [8] is -0.182; in [9] it was -0.465; in test [10], 0.143; in [11] it was -0.0913; in test [13], 0.0058; in test [14], -0.053. For the same molecule, the composite z-score is -0.406 in test [15]; -0.647 in test [16]; -0.272 in test [17]; -0.407 in test [18]; 0.634 in test [19]; -0.402 in [20]. Moreover, in [2], the z-score is 0.182. The composite Z-score in test [12] is -0.0505 (inactive).

Regarding `CC1=C2[C@@H](CCc3ccccc3)OB(O)C[C@@H]2[C@@H]2C(=O)C=CC(=O)[C@@H]2C1`, the composite z-score is 0.808 in test [1]; 1.12 in test [3]; 0.281 in test [4]; -0.172 in test [5]; 0.0101 in test [6]; -0.214 in test [7]. Also, the composite z-score in test [8] is -0.375; in test [9], 0.464; in test [10], 1.2; in [11], 0.393; in test [13], -0.0677; in test [14], 0.0777. For the same molecule, the composite z-score in [15] was 0.298; in test [16] it was -0.0088; in [17], 0.0435; in [18], 1.01; in test [19] it was 0.483; in [20], 0.793. The same molecule registered a z-score in test [2] of -2.13. Besides, the composite Z-score in [12] was 1.64 (inactive).
